Measurements published in ChEMBL document CHEMBL3433997, “St. Jude Leishmania screening dataset” (2016).

Assays:
Assay type in all cases: functional
[1] = biological target: Solute carrier family 2, facilitated glucose transporter member 1 (Homo sapiens) (UniProt P11166); experiment: ST_JUDE_LEISH: Cytotoxicity at 2uM final concentration against transgenic Leishmania Mexicana promastigotes LmGLUT1 that are glucose transport deficient and complemented with the human glucose transporter GLUT1. Activity is measured by DNA content using SYBR green in vitro
Sequence of Solute carrier family 2, facilitated glucose transporter member 1 (Homo sapiens) (P11166 whole entry): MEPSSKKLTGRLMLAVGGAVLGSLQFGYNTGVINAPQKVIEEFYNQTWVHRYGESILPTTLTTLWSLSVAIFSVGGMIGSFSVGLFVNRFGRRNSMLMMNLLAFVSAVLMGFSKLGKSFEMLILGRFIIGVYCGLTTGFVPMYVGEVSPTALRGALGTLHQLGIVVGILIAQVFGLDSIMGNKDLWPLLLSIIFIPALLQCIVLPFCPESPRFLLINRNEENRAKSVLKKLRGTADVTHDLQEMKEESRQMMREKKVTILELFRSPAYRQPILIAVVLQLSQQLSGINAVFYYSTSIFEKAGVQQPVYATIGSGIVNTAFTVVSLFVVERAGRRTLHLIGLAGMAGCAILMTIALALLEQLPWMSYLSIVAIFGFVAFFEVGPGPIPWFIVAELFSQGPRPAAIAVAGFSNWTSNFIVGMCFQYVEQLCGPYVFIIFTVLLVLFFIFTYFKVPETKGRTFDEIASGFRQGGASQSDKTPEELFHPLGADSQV

[2] = biological target: Hexose transporter 1 (Plasmodium falciparum) (UniProt O97467); experiment: ST_JUDE_LEISH: Cytotoxicity at 2uM final concentration against transgenic Leishmania Mexicana promastigotes LmPfHT that are glucose transport deficient and complemented with the Plasmodium falciparum hexose transporter. Activity is measured by DNA content using SYBR green in vitro
[3] = biological target: Glucose transporter (Leishmania mexicana) (UniProt O61059); experiment: ST_JUDE_LEISH: Cytotoxicity at 2uM final concentration against transgenic Leishmania Mexicana promastigotes LmGT2 that are glucose transport deficient and complemented with the L. Mexicana glucose transporter 2. Activity is measured by DNA content using SYBR green in vitro

| SMILES | inhibition [1] [%] | inhibition [2] [%] | inhibition [3] [%] |
| --- | --- | --- | --- |
| Cc1ccn2c(C(=O)N3CCN(c4cccc5c4nc(-c4ccoc4)n5Cc4ccccn4)CC3)c(C)nc2c1 | 2.33 | 1.01 | -0.49 |
| CCN1CCN(c2cc(C)c3cc(NC(=O)c4ccc([N+](=O)[O-])c(C)c4)ccc3n2)CC1 | 3.68 | 5.06 | 7.26 |
| COc1ccc(-c2ccc([N+](=O)[O-])cc2C(=O)NCC(C)Oc2ccc(C(F)(F)F)cc2)cc1 (stereo not drawn) | -0.75 | -1.3 | -3.99 |
| CCN(CC)CCN(Cc1ccc(-c2ccc(C(F)(F)F)cc2)cc1)C(=O)Cn1c(CCc2ccc(F)c(F)c2F)nc(=O)c2ccc(F)cc21 | 3.42 | 0.08 | -0.03 |
| CCCCCCC(C)c1cc(O)c2c(c1)OC(=O)CC2(CC)c1ccccn1 (stereo not drawn) | 1.55 | 3.13 | 1.77 |
| CC(C)(CNC(=O)C1CCN(Cc2ccoc2)CC1)c1nc(-c2ccc(Cl)c(O)c2)c(-c2ccncc2)[nH]1 | -1.41 | 0.07 | -2.68 |
| COc1ccc(-c2ccc(NC(=O)c3cccc(Cl)c3)cc2)cc1CN1CCCC1 | 11.7 | 2.9 | 4.28 |
| COc1ccc(C2CC(c3cccs3)=NN2C(=O)c2ccccc2)cc1OC (stereo not drawn) | 6.92 | 1.98 | 5.57 |
| Cc1ccc(OCCCCONC(=O)c2ccccc2)cc1 | 0.84 | -1.51 | -0.14 |
| CC(Cc1ccc(OCC(=O)NCC2CCN(CCc3cccc(Cl)c3)CC2)cc1)NCCc1cccc(Cl)c1 (stereo not drawn) | 3.07 | 4.09 | 1.92 |
| Fc1cccc(COc2ccc(Nc3ncnc4sc(C#CCNC5CCCC5)cc34)cc2Cl)c1 | 2.71 | 2.09 | 2.47 |
| CCCCc1ccc2ncc(C(=O)OCC)c(O)c2c1 | -1.09 | -0.73 | -3.16 |
| COc1ccc(-c2cnc3ccc(NCc4ccc(S(N)(=O)=O)cc4)nn23)cn1 | 4.78 | 4.83 | 5.05 |
| COc1cc(NC(=O)/C=C/c2cc(F)cc(F)c2F)cc(OCCN2CCCCC2)c1 | 5.16 | 3.35 | 4.25 |
| O=C(Nc1cccc(-c2ccc(-c3nc4cc(F)ccc4[nH]3)cc2)c1)c1ccoc1 | 1.01 | 1.14 | -0.42 |
| CCCNCc1ccc(-c2ccc(CN(C(=O)c3nn(-c4ccccc4)nc3C)C3CC3)cc2)nc1 | 0.19 | 0.58 | 0.38 |
| O=c1cc(NCCCNCc2cccc(OC(F)(F)F)c2)[nH]c2ccccc12 | 2.97 | -3.41 | 4.57 |
| CNCC(C)(C)c1nc(-c2ccc(Cl)c(O)c2)c(-c2ccncc2)[nH]1 | -1.98 | -1.37 | -3.28 |
| Cc1sc(NC(=O)c2ccc([N+](=O)[O-])cc2Cl)c(C(N)=O)c1C | 2.24 | 2.08 | 2.74 |
| CN1CCN(c2ccnc3ccc(NC(=O)Cc4cccc(Cl)c4Cl)cc23)CC1 | 1.15 | -1.14 | -0.31 |
| CCNc1cc(C(=O)N[C@@H](Cc2ccccc2)[C@H](O)CNC(CC)c2cccc(Cl)c2)cc(N2CCCCS2(=O)=O)c1 (stereo partly drawn) | 4.81 | 1.05 | -0.27 |
| CC1CCCN(S(=O)(=O)c2cc(Br)cc3c2N(C(=O)C2CC2)CC3)C1 (stereo not drawn) | 2.64 | 2.33 | 1.02 |
| COc1ccc2c(OC)c(CNCCCCCCNCc3ccc4cc(OC)ccc4c3OC)ccc2c1 | 106 | 107 | 107 |
| C=CC[C@H](NC(=O)c1ccc(NS(=O)(=O)c2ccc3nc(N)[nH]c(=O)c3c2)cc1)C(=O)OCCCC | 0.58 | 0.62 | 1.67 |

| SMILES | inhibition [1] [%] | inhibition [2] [%] | inhibition [3] [%] |
| --- | --- | --- | --- |
| CCC(CC)n1cc2c(ccc3nc(N)nc(N)c32)n1 | -1.92 | -0.91 | -4.05 |
| COc1ccc(Nc2nc(NCc3ccc(-n4ccnc4)cc3)cc(-c3ccc(OC)cc3)n2)cc1 | 3.31 | 2.46 | 3.46 |
| COc1cccc(CN2CCCN(Cc3cccc(NC(=O)c4ccc(-c5ccccc5)cc4)c3)CC2)c1 | 0.95 | 0.27 | -6.64 |
| O=C(Nc1cccnc1)c1cc(-c2cccnc2)nc2ccc(Cl)cc12 | 6.95 | 2.76 | 1.98 |
| CC(C)(C)c1ccc(-c2csc(NC(=O)CC(c3ccccc3)c3ccccc3)n2)cc1 | 1.4 | 1.95 | 2.07 |
| CCCC1(C)CSc2ccccc2C(c2ccccc2)N1 (stereo not drawn) | 4.9 | 6.11 | 7.67 |
| O=C(Nc1cccc(-c2ccc(-c3nc4cc(C(F)(F)F)ccc4[nH]3)cc2)c1)c1cccnc1 | 3.27 | 1.71 | -0.02 |
| COCCNCc1cccc(-c2ccc3c(Nc4ccc(Oc5ccccc5)cc4)ccnc3c2)c1 | -0.07 | 1.17 | -0.14 |
| O=C(NCc1ccccn1)C(c1cc2ccccc2o1)N1CCN(C(c2ccccc2)c2ccccc2)CC1 (stereo not drawn) | 0.6 | 2.14 | 2.55 |
| O=C(NCCCCN1CCC(c2ccc(Br)cc2)CC1)c1ccc(NC(=O)c2ccc(Cl)cc2)cc1 | -0.29 | 0.2 | -1.89 |
| Cc1cccc2nc(-c3ccc(-c4ccc(CNCC(C)C)cc4)cc3)[nH]c12 | 15.3 | 13.6 | 8.18 |
| c1cc(-c2ccc(CN3CCCC3)cc2)cc(-c2nc3ccccc3[nH]2)c1 | 0.44 | 1.4 | 0.98 |
| N#Cc1ccc(N[C@@H](CC2CCCCC2)C(=O)NCc2cc(Cl)cc(Cl)c2)c2ccccc12 | 2.42 | 5.09 | 4.82 |
| CC(C)CCN1CCCN(Cc2ccc(C(=O)Nc3ccc(Cl)cc3)cc2)CC1 | 11.1 | 11.3 | 11.6 |
| CCC(C)(C)c1ccc2nc(N)nc(N)c2c1C | 74.5 | 76.4 | 61.7 |
| O=C(/C=C/c1ccc(Cl)c(Cl)c1)N1CCC(CN2CCC(Cc3cc4ccccc4[nH]3)CC2)CC1 | 0.17 | 2.49 | 0.81 |
| Fc1ccc2[nH]c(-c3ccc(-c4ccc(CNCCc5ccncc5)cc4)s3)nc2c1 | 5.54 | 4.96 | 7.86 |
| CC(=O)Nc1ccc(CN2CCC(CNC(=O)c3cc(-c4cccc(Cl)c4)cs3)C2)cc1 (stereo not drawn) | -1.53 | 0.33 | 3.3 |
| CN1CCN(c2ccc(Nc3ncc(Cl)c(Nc4cccnc4C(N)=O)n3)cc2)CC1 | 84.2 | 87.3 | 66.8 |
| O=C(c1cnn(-c2ccccc2)c1C(F)(F)F)N1CCN(c2ccnc3cc(Cl)ccc23)CC1 | 1.81 | 1.39 | 2.15 |
| O=C(O)Cc1ccc(-c2c[nH]c3ncc(-c4cccc5ncccc45)cc23)cc1 | 2.28 | 1.77 | 0.63 |
| Fc1ccc2cc(C=Cc3ccncc3)[nH]c2c1 | 2.24 | 4.09 | 0.56 |
| Cc1cc(CN2CCCC(OC(c3ccc(F)cc3)c3ccc(F)cc3)C2)ccc1O (stereo not drawn) | 9.25 | 4.88 | 0.78 |
| Nc1nc(N)c2c(ccc3c2ccn3Cc2ccc3c(c2)OCO3)n1 | 97.8 | 97.5 | 93.7 |

| SMILES | inhibition [1] [%] | inhibition [2] [%] | inhibition [3] [%] |
| --- | --- | --- | --- |
| Cc1cc(N/N=C/c2cccc([N+](=O)[O-])c2)c2cc(F)ccc2n1 | 2.55 | 1.82 | 0.14 |
| COc1cccc(OC)c1CN1CCC(N(C)CCCCCCCCN2CCC(OC(=O)Nc3ccccc3-c3ccccc3)CC2)CC1 | 105 | 108 | 74.3 |
| CCn1c(-c2nc(-c3ccnc(N4CCN(C)CC4)c3)cnc2N)nc2cc(S(C)(=O)=O)ccc21 | 36.5 | 45.3 | 20.7 |
| CCN(CC)C(=O)c1cccc(C=Cc2ccc(-c3c(C)[nH]c(C)c(Cl)c3=O)cc2)c1 | 2.65 | 2.83 | 1.56 |
| Cc1cc(N)nc2ccc(-c3ccc(CN)cc3)cc12 | 9.09 | 6.77 | 4.15 |
| OC1(c2ccc(Br)cc2)CCN(C2CCN(Cc3ccccc3)CC2)CC1 | 5.8 | 6.01 | 3.71 |
| COc1cc2c(cc1C(F)(F)F)N(C(=O)Nc1cccc(-c3ccc(CN(C)C)cc3)c1)CC2 | 22.1 | 10.2 | 44 |
| O=C(CCc1c[nH]cn1)Nc1cccc(-c2cccc(-c3nc4cc(C(F)(F)F)ccc4[nH]3)c2)c1 | -0.34 | 0.58 | 0.79 |
| COc1ccc(Nc2nccc(-c3ccc4c(-c5ccsc5)cnc(N)c4c3)n2)cc1 | 1.99 | 7.26 | 6.65 |
| COc1ccc2nccc([C@@H](O)CN3CCC(CO)(NCc4cc5ccccc5o4)CC3)c2c1 | 7.99 | 13.3 | 1.76 |
| O=c1cc(NCCCN(Cc2cc3c(Cl)cc(Cl)cc3[nH]2)Cc2cc3c(Cl)cc(Cl)cc3[nH]2)[nH]c2ccccc12 | 9.06 | 9.4 | 7.31 |
| COc1ccc(C2C(C(=O)Nc3ccc(C)c(F)c3)c3cc(OC)c(OC)cc3C(=O)N2C)cc1 (stereo not drawn) | 2.11 | 3.41 | 3.34 |
| CCOc1cc(C)ccc1N1CCN(CCCCNC(=O)c2ccc(NC(=O)c3ccc(Cl)cc3)cc2)CC1 | 0.02 | -2.19 | -0.2 |
| N=C(N)Nc1ccc(Cc2ccc(NC(=N)N)cc2)cc1 | -0.68 | -0.57 | 0.58 |
| Oc1ccc2[nH]c(-c3cccc(F)c3)nc2c1CN1CCC(N2CCCC2)CC1 | 3.47 | 3.65 | 4.9 |
| Cc1cc(=NN=Cc2ccccc2Cl)c2cc(F)ccc2[nH]1 | 3.99 | 2.95 | 2.23 |
| CN(C)CCC1CCCc2ccc(NC(=O)Nc3ccc(-c4ccncc4)c4ccccc34)cc21 (stereo not drawn) | 4.29 | 1.03 | -0.88 |
| CCOc1c(CNCCCCCCNCc2ccc3ccccc3c2OCC)ccc2ccccc12 | 3.4 | 4.82 | 1.99 |
| COc1ccc(S(=O)(=O)N2CCCC(C)C2)cc1N1CCN(C(=O)c2ccc([N+](=O)[O-])o2)CC1 (stereo not drawn) | 1.83 | 0.28 | 0.09 |
| CCNc1cc(C(=O)N[C@@H](Cc2cccc(Cl)c2)[C@H](O)CNC(C)CCCC(C)C)cc(N2CCCCS2(=O)=O)c1 (stereo partly drawn) | -0.84 | -1.5 | -4.25 |
| COc1ccc(-c2cccc(CNC3CCN(C)CC3)c2)cc1S(=O)(=O)NCc1ccccc1 | 4.97 | 4.06 | 4.42 |
| COCCCNC(=O)c1ccc(O)c(-c2cc(Cl)cc(Cl)c2)c1 | 0.32 | -2.5 | 1.9 |
| COc1ccc(Nc2nccc(N3CCC(NC(=O)c4cccc(C#N)c4)C3)n2)cc1 (stereo not drawn) | 2.52 | 4.34 | 3.91 |
